From PubChem BioAssay (Tox21) come the findings set out here.

Results filed as inconclusive are left out. Entries that show only a call come without a potency. A number with no mark means an inactive call. Active and inactive are the calls of the source. Calls come from the whole dose curve.

Chain of D(2) dopamine receptor (Homo sapiens) (P14416 whole entry, looked up): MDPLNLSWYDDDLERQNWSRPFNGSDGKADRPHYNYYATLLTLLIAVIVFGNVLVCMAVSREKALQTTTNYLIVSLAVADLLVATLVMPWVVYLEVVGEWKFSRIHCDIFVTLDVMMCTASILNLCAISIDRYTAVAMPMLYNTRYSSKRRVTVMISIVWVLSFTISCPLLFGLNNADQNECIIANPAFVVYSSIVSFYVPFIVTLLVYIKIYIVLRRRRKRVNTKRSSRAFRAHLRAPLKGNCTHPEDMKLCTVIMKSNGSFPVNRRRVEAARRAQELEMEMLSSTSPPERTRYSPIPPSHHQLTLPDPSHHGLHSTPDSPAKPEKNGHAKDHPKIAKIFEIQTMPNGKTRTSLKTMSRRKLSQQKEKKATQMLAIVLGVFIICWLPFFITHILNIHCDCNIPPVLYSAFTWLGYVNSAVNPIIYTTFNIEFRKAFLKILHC

This assay addresses D(2) dopamine receptor (Homo sapiens) (UniProt P14416). Put plainly: Dopamine D2 receptor (DRD2) small molecule agonists, cell-based qHTS assay (AID 1963594). Note: nearly all actives have a fitted effect of over 35% in size. Conditions: HEK293-DRD2 cAMP HTRF, agonist mode, 30 min; series mostly up to 92.4 µM. The source says: National Center for Advancing Translational Sciences [NCATS]
Division of Preclinical Innovation [DPI]
U.S. Environmental Protection Agency [EPA]
National Institutes of Environmental Health Sciences [NIEHS]
National Toxicology Program [NTP]
U.S. Food and Drug Administration [FDA]
DRD2 is the D2 subtype of the dopamine receptor, which is coupled to Gi subtype of G protein-coupled receptor. This G protein-coupled receptor inhibits adenylyl cyclase activity. The DRD2-HEK293 cell line stably expressing D2 dopamine receptor can be used for screening agonists and antagonists of interactions between D2 and its ligands. The Hek293-DRD2 cAMP assay is based on HTRF technology. It measures changes of cAMP accumulation in response to Gi coupled GPCR activation or inhibition.
Tox21 Assay Protocol Summary:
DRD2-Hek293 cells were dispensed at 600 cells/3uL/well in 1536-well white plates using a Multidrop Dispenser. After the assay plates were incubated at a 37 C/5% CO2 incubator for 24 h, 1 uL of Ro20-1724 at final concentration of 0.1 mM was transferred to the assay plate by a Flying Reagent Dispenser. Following Ro20-1724 addition, 23 nL of compound dissolved in DMSO, positive controls or DMSO only was added to the assay plates via Wako pintool station. The assay plates were incubated at room temperature for 10 min. Next, 1 uL of NKH477 at 200nM was added into the plates. After the assay plates were incubated at room temperature for an additional 30 min, 2.5 ul/well of cAMP-d2 and 2.5 ul/well of anti-cAMP-cryptate were added respectively into the assay plates using a Flying Reagent Dispenser. The plates were incubated at room temperature for 1 h. The fluorescence intensity in the plates was measured at 340 nm excitation and 665 & 620 nm emission by an Envision plate reader.
For the compound `N#Cc1sc2c(=O)c3ccccc3c(=O)c=2sc1C#N`, the Potency result is “inactive”.
Turning to `CCC(C(N)=O)N1CCCC1=O` (stereo not given), the Potency entry is “inactive”.
For `C1CCNCC1`, the Potency result was “inactive”.
On the same count and under the same terms, with `O=C(Cl)c1ccc(Cl)cc1` the entry was “inactive”; with `CCN(CC)CCOC(=O)C(C)(c1ccccc1)c1ccccc1`, “inactive”; with `O=C1c2ccccc2C(=O)C1C(=O)C(c1ccccc1)c1ccccc1`, “inactive”.
As for `CC1=C(C(=O)O)N2C(=O)[C@@H](N)[C@H]2SC1`, the activation was -15.4% [at 19 µM].
As for `CN(C)C(=S)[S-].CN(C)C(=S)[S-].[Cu+2]`, the activation was 0.949% [at 19 µM].
With `CCCSP(=O)(OCC)Oc1ccc(Br)cc1Cl` (stereo not given), the Potency result was “inactive”.
In the case of `CC(CCc1ccccc1)NC(C)C(O)c1ccc(O)cc1` (stereo not given), the Potency entry is “inactive”.
On to `CC(C)(c1cc(Cl)c(O)c(Cl)c1)c1cc(Cl)c(O)c(Cl)c1`, for which the Potency result is “inactive”.
On the same count and under the same terms, next, `COP(=O)(OC)O/C(C)=C/C(=O)N(C)C`: “inactive”; `BrCCCCCCBr`: “inactive”; `C=CC(=O)OCC(C)O` (stereo not given): “inactive”.
On to `C[C@]12Cc3cn[nH]c3C[C@@H]1CC[C@@H]1[C@@H]2CC[C@@]2(C)[C@H]1CC[C@]2(C)O`, for which the Potency entry is “inactive”.
Take `O=[N+]([O-])c1cccc2cccnc12`: the Potency entry is “inactive”.
On to `Oc1c(I)cc(I)cc1I`, for which the Potency entry is “inactive”.
Take `CCOc1cc(OP(=S)(OC)OC)nc(CC)n1`: the Potency result was “inactive”.
Regarding `O=C(NC(O)C(Cl)(Cl)Cl)NC(O)C(Cl)(Cl)Cl` (stereo not given), the Potency entry is “inactive”.
On to `CCOC(=O)C(SP(=S)(OC)OC)c1ccccc1` (stereo not given), for which the Potency result was “inactive”.
On to `CN/C(=N\[N+](=O)[O-])NCc1cnc(Cl)s1`, for which the Potency result was “inactive”.
Take `Clc1ccc(-c2ccc(Cl)c(Cl)c2Cl)c(Cl)c1Cl`: the Potency entry was “inactive”.
Regarding `Cc1nnc(-c2ccccc2)c(=O)n1N`, the Potency result was “inactive”.
Turning to `c1ccc2c(c1)cc1ccc3cccc4ccc2c1c34`, the Potency entry was “inactive”.
Same read-out and setting: with `CC1(C)C(C(=O)OC(C#N)c2cccc(Oc3ccccc3)c2)C1(C)C` (stereo not given) the entry was “inactive”; with `CCN1CCC2(CC1)COc1cc3c(cc12)N(C(=O)c1ccc(-c2ccc(-c4nnc(C)o4)cc2C)cc1)CC3`, “inactive”.
In the case of `O=C1OC(c2ccc(O)c(S(=O)(=O)O)c2)(c2ccc(O)c(S(=O)(=O)O)c2)c2c(Br)c(Br)c(Br)c(Br)c21`, the Potency result is “inactive”.
In the case of `CC(C)[C@H](C(=O)O[C@H](C#N)c1cccc(Oc2ccccc2)c1)c1ccc(Cl)cc1`, the Potency result was “inactive”.
Regarding `OCC(c1ccc(Cl)cc1)c1ccc(Cl)cc1`, the Potency result was “inactive”.
In the case of `CN(C)CCc1c[nH]c2ccccc12`, the Potency result was “inactive”.
Turning to `NP(N)(=O)NC(=O)c1ccc(F)cc1`, the Potency entry is “inactive”.
On the same count and under the same terms, with `O=C1CCCCC1Cl` (stereo not given) the entry was “inactive”.
As to `FC(F)(F)c1cccc(C2=CCN(CCc3ccc4ccccc4c3)CC2)c1`, the Potency result was “inactive”.
Same read-out and setting: with `Cc1cc(SCc2sc(-c3ccc(C(F)(F)F)c(F)c3)nc2C)ccc1OCC(=O)O` the entry was “inactive”; with `CCOP(=S)(OCC)Oc1cc(-c2ccccc2)on1`, “inactive”.
With `CN(C)[C@@H]1C(=O)C(C(N)=O)=C(O)[C@@]2(O)C(=O)C3=C(O)c4c(O)ccc(Cl)c4[C@@](C)(O)[C@H]3C[C@@H]12`, the Potency entry is “inactive”.
`O=S(=O)(NS(=O)(=O)C(F)(F)F)C(F)(F)F`: the Potency entry is “inactive”.
As for `CCOC(=O)CC(=O)CCl`, the Potency result is “inactive”.
For `NC(=O)c1ccc(N)nc1`, the Potency entry is “inactive”.
For the compound `O=C(Nc1ccccc1)Nc1cnns1`, the Potency entry is “inactive”.
